Source: PubChem BioAssay AID540345 (The Scripps Research Institute Molecular Screening Center, 2011)
Values without a mark were called inactive. The rule behind the calls is not given here.

Tested on: Potassium Channel [KATP]
Test: off-target binding and CYP inhibition panel, profiling panel, selectivity assay for GPR7 antagonist project, biochemical, Ricerca HitProfilingScreen, CYP450, set 2 (AID 540345)
Conditions: Ricerca radioligand binding/CYP panel, at 10 µM, stronger effect = higher value

## COc1ccc(Oc2c(Cl)cnn(C3c4ccccc4-c4ccccc43)c2=O)cc1
  inhibition: -5%
